Bioassay records from PubChem BioAssay.
Rows were chosen to be rich in hits. Some 2.8% of all compounds tested hit in one or more screens of this group.
HEK293 viab = reduces viability of HEK-293 SNCA reporter cells | actives 0.12% (n = 150,000) | Potency, µM (titrated, usually from 57.1 µM), without a hit: top-dose activity change, negative = cytotoxicity, hits mostly cytotoxic | AID 1671193 | HEK-293-SNCA-luc viability, GF-AFC fluorescence, 24 h;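 note: potency is the fitted concentration of half-maximal effect; 0% = DMSO-treated cells and -100% = medium-only wells without cells; nearly all actives have a fitted effect of over 30% in size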
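HEK-293-SNCA-luc cells (1500/well) plated 24 h, then exposed 24 h to a dilution series; GF-AFC added 30 min at 37C, fluorescence 405/540 nm; normalised to medium-only and DMSO wells, Hill fit.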
IP6K1 inhibitor = blocks human inositol hexakisphosphate kinase 1; IP6K1 kinase, ADP-Glo luminescence, 2 h; active compounds read low; activity change, % (series mostly up to about 58 µM); actives 0.81% (n = 140,000); AID 1645851; in the data active = activity change below about -25%; note: % is set by controls: 0 for no effect and ±100 for the full control effect
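ADP-Glo luminescence measures ADP made by human IP6K1 during a 2 h RT reaction with ATP/IP6 (mix at 1.3 mM/130 uM); top library doses 57.5 and 19.1 uM final.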
KDM5B inh = KDM5B demethylase inhibition; KDM5B demethylase, FDH-coupled NADH fluorescence (FDH is formaldehyde dehydrogenase); actives 2.6% (n = 220,000); AID 1347165; Potency, µM (titrated, usually from 57.7 µM), usual class: inhibitors; Q9UGL1; note: potency is the fitted concentration of half-maximal effect; 0% is about no effect; nearly all actives have a fitted effect of over 70% in size
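Inhibition is measured as reduced NADH fluorescence generation from FDH coupling to formaldehyde release. Truncated KDM5BΔAP at 200 nM final acts on H3K4me3 peptide (12.5 µM in substrate mix) in pH 7.5 HEPES buffer with Tween-20, 30 min, room temperature.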
SNCA expr inh = SNCA gene expression inhibition; HEK-293 SNCA-luciferase knock-in, luminescence, 24 h; Potency, µM (titrated, usually from 57.2 µM), for the others: top-dose activity change, negative = inhibition, actives largely listed as inhibitors; actives 0.17% (n = 140,000); AID 1671194;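 note: potency is the fitted concentration of half-maximal effect; plate controls were DMSO cells for no effect and cell-free wells for full effect; nearly all actives have a fitted effect of over 45% in size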
Starred values were filed as active, the others as inactive; ! = not active in a repeat; [ ] = dose if it differs, or a comment. Unless noted, calls come from the whole dose curve; as a rule, active = well fitted curve in the direction sought with a large enough effect; inconclusive = small, poorly fitted or top-dose-only effect, or another doubt; inactive = no such curve, though single readings can be large; an effect the other way counts as inactive or inconclusive.

Results for COc1ccc(OC)c(NC(=O)C2CC(=O)N(c3n[nH]c4cccc(F)c34)C2)c1 (centres undefined) ?
HEK293 viab: 3%; IP6K1 inhibitor: -2; KDM5B inh: 32µM*; SNCA expr inh: 12%

How did COCC1(CNC(=O)c2nc3ccccc3[nH]2)C[C@@H](O)[C@@H](O)C1 (some centres undefined) do in these assays?
HEK293 viab: 2%[87.6 µM]; IP6K1 inhibitor: 13; KDM5B inh: 35µM*; SNCA expr inh: -29%[87.6 µM]

What do the screens show for `COc1cccc(C2(CC#N)CCOC(C)(C)C2)c1` (centres undefined)?
KDM5B inh: inactive

Results for Cc1cn2nc(C(=O)NCc3ccc(C(F)(F)F)cc3)cc2c(N2CCSCC2)n1 ?
HEK293 viab: 4%; IP6K1 inhibitor: 0; KDM5B inh: 28µM*; SNCA expr inh: -2%

How did COCC1CN(C2CCC2)CC12CCN(C(=O)COc1ccc(F)cc1)CC2 (centres undefined) do in these assays?
HEK293 viab: -20%; IP6K1 inhibitor: 5; KDM5B inh: 10µM*; SNCA expr inh: -10%

How did COc1ccccc1-c1nc2nccc(-c3ccc(Cl)cc3)n2n1 do in these assays?
HEK293 viab: -11%; IP6K1 inhibitor: 5; KDM5B inh: 32µM*; SNCA expr inh: 15%

What do the screens show for `C=CCCC(CN1CCCOCC1)Oc1cc(C#N)ccn1` (centres undefined)?
HEK293 viab: 1%; IP6K1 inhibitor: -8; KDM5B inh: 28µM*; SNCA expr inh: -23%

Results for O=C(N[C@@H]1CCOC[C@H]1O)c1cnn2cc(CCO)cnc12 ?
HEK293 viab: 5%; IP6K1 inhibitor: -8; KDM5B inh: 28µM*; SNCA expr inh: -19%

How did COc1ccc(CNC(=O)c2cc(Nc3ccccc3C)nc3ccccc23)cc1 do in these assays?
HEK293 viab: 4%; IP6K1 inhibitor: 0; KDM5B inh: inactive; SNCA expr inh: -14%

Results for Cc1cn2nc(C(=O)NC3CCCCCC3)cc2c(N2CCCC2)n1 ?
HEK293 viab: 18%; IP6K1 inhibitor: 10; KDM5B inh: 6.3µM*; SNCA expr inh: 18%

How did CCn1c(=N)n(CCOc2ccc(Br)cc2)c2ccccc21 do in these assays?
HEK293 viab: inconclusive; IP6K1 inhibitor: 25; KDM5B inh: inactive; SNCA expr inh: 25µM*

What do the screens show for `CCc1ccc(S(=O)(=O)Nc2cccc(CN(CC)C(C)=O)c2)s1`?
KDM5B inh: inactive

Results for COc1cccc(C(=O)NC2CCN(c3nc4ncccc4o3)CC2)c1 ?
HEK293 viab: inconclusive; IP6K1 inhibitor: -15; KDM5B inh: inconclusive; SNCA expr inh: 7%

Results for CC(=O)c1cc(C(C)(C)C)cc(C(C)(C)C)c1 ?
KDM5B inh: inactive

Results for Oc1ccccc1CN1CCC[C@H]1c1nc(-c2ccc(N3CCOCC3)nc2)no1 ?
HEK293 viab: -8%[87.6 µM]; IP6K1 inhibitor: 1; KDM5B inh: 35µM*; SNCA expr inh: 4%[87.6 µM]

What do the screens show for `Cc1noc(C)c1-c1cc2c(cc(C)n2C)c(-c2ccccc2)n1`?
HEK293 viab: 8%[87.6 µM]; IP6K1 inhibitor: -15; KDM5B inh: inactive; SNCA expr inh: 4%[87.6 µM]

What do the screens show for `COc1cccc(CN2CCCCCNC(=O)[C@@H]3CCC[C@@H]32)c1`?
HEK293 viab: 6%; IP6K1 inhibitor: -5; KDM5B inh: 20µM*; SNCA expr inh: 22%

Results for COCC(=O)Nc1ccc(-c2noc([C@@H]3CCCN3Cc3ccc(F)cc3)n2)cn1 ?
HEK293 viab: -12%[87.6 µM]; IP6K1 inhibitor: 7; KDM5B inh: inactive; SNCA expr inh: 0%[87.6 µM]

How did CCN(CC)CCNC(=O)c1ccc2nc(-c3ccccc3)c(-c3ccc(CN4CCC(n5c(=O)[nH]c6ccccc65)CC4)cc3)nc2c1 do in these assays?
HEK293 viab: 15µM*!; IP6K1 inhibitor: -1; SNCA expr inh: inconclusive

What do the screens show for `O=C1CC(c2ccccc2O)Cc2nc(N3CCN(c4ccccc4)CC3)ncc21` (centres undefined)?
KDM5B inh: inactive

What do the screens show for `O=C(CCc1nc2cccnc2n1-c1ccccc1)Nc1ccc(Cl)c(Cl)c1`?
HEK293 viab: -29%; IP6K1 inhibitor: -7; KDM5B inh: inactive; SNCA expr inh: 7.1µM*

Results for Cc1ccc(-c2cc(C(=O)N3CCC(c4cc(CC(=O)O)[nH]n4)CC3)n[nH]2)o1 ?
HEK293 viab: -3%; IP6K1 inhibitor: 14; KDM5B inh: 25µM*; SNCA expr inh: 3%

What do the screens show for `Cc1ccc(N(Cc2cccs2)C(=O)c2cccs2)cc1`?
KDM5B inh: inactive

What do the screens show for `C#CCNC(=O)[C@@H]1Cc2cn(Cc3cc(C)on3)c3cccc(c23)[C@H](CC(C)C)N1`?
HEK293 viab: -1%[87.6 µM]; IP6K1 inhibitor: -13; KDM5B inh: 32µM*; SNCA expr inh: 16%[87.6 µM]

Results for O=C(COc1ccc(C(=O)c2ccccc2)cc1)OCCOc1cccc(Cl)c1 ?
KDM5B inh: inactive

What do the screens show for `Cc1ccc(CNC(=O)c2noc(-c3ccc4c(c3)OCO4)n2)cc1`?
HEK293 viab: 12%; IP6K1 inhibitor: 5; KDM5B inh: 35µM*; SNCA expr inh: 37%

What do the screens show for `CCCc1noc(-c2nc(-c3ccccc3F)no2)n1`?
HEK293 viab: 5%; IP6K1 inhibitor: -4; KDM5B inh: inactive; SNCA expr inh: 122%

What do the screens show for `O=C(c1cc(-c2cccc(C(F)(F)F)c2)c2nncn2n1)N1CCCC1`?
HEK293 viab: 12%; IP6K1 inhibitor: 15; KDM5B inh: 50µM*; SNCA expr inh: -14%

Results for COc1ccc(-c2cc(N3CCCN(C(=O)c4cccc5[nH]ccc45)CC3)n[nH]2)cc1 ?
HEK293 viab: -8%; IP6K1 inhibitor: 13; KDM5B inh: 28µM*; SNCA expr inh: 27%

Results for CCCCNCc1ccc(-c2ccccc2F)o1 ?
KDM5B inh: inactive

What do the screens show for `CCC(CC)C(=O)N1C[C@@H](CO)[C@@H]2Oc3ccc(Cl)cc3[C@@H]21`?
IP6K1 inhibitor: 9

What do the screens show for `O=C1Nc2ccc(-c3ccc4c(c3)OCO4)cc2C(=O)N2CCN(C(=O)c3cccs3)C[C@@H]12`?
HEK293 viab: -17%; IP6K1 inhibitor: -17; KDM5B inh: 28µM*; SNCA expr inh: -14%

Results for COc1ccc([S+](=O)([O-])c2nnn3c2nc(N2CCC(F)CC2)c2ccccc23)cc1 ?
HEK293 viab: -3%; IP6K1 inhibitor: 10; KDM5B inh: 79µM*; SNCA expr inh: -2%

How did O=C(CCn1c2c(c3ccccc31)CCCC2)N1CCc2nc3cc[nH]n3c(=O)c2C1 do in these assays?
HEK293 viab: -2%; IP6K1 inhibitor: 6; KDM5B inh: inactive; SNCA expr inh: -26%
